SMILES strings stand for the structures. In all, about 59,000 compounds went through this assay and about 6,200 (11%) were called active. Another 9% or so got no clear call; they are omitted. No stated cut-off is given here; in the data, active means max dye-equivalent concentration above about 10 nM; inconclusive means mostly about 1.1 nM to 9.6 nM; inactive means weaker than that. Many of the other results were omitted from the sample, so actives are more common in it than they were. A structure can be active in one record and inactive in another.

The experiment can be described thus: qHTS Assay for Spectroscopic Profiling in 4-MU Spectral Region. The settings on record: compound autofluorescence, 340/450 nm, 4-MU equivalents; stronger effect = higher value. From the text: NIH Molecular Libraries Screening Centers Network [MLSCN] NIH Chemical Genomics Center [NCGC] […] Occasionally, the artifactual effect may originate from the compounds own spectral or other biophysical properties which generally tend to track its assay concentration. Pre-screening/profiling the library with respect to the compounds spectral properties should help one exclude false positives early on. While the most informative fluorescent profiling data set is obtained by performing a full excitation and emission scan of each well by using a monochromator-based plate reader, such an approach is practical only on a very limited scale as scanning each well requires long time. An alternative approach, applied here, is to perform plate reader scans using selected excitation and emission wavelength pairs to generate a multidimensional relational database that correlates compound concentration and the respective relative fluorescence intensity at a given wavelength set. A standard curve of 4-methylumbelliferone (4-MU) present on each plate as six-point concentration series, was used to compute a normalized fluorescence response, termed dye-equivalent concentration, for each compound at each concentration.
NCGC Assay Protocol Summary: Buffer: 100 mM Tris buffer, pH 8.0 Dye standard plate: The wells in columns 1 through 4 of a Kalypsys polypropylene 1536-well compound plate were filled with standard solutions of fluorophore corresponding to the spectral region of interest. Solutions of 4-MU were placed in the following wells: A1, B1: 3 mM, A2, B2: 300 uM, A3, B3: 30 uM, A4, B4: zero (DMSO), C1, D1: 3 uM, C2, D2: 900 nM, C3, D3: 300 nM, C4, D4: zero (DMSO). Assay Steps: Six uL of buffer were dispensed to 1536-well Greiner black plates. Compounds and dye standards (23 nL) were transferred via Kalypsys PinTool. The plates were incubated for 15 min at room temperature, and then read on ViewLux (Perkin-Elmer) High-throughput CCD imager using 340 nm and 450 nm excitation and emission filter set. Keywords: NIH Roadmap, MLSCN, MLI, MLSMR, qHTS, NCGC, Fluorescent Profiling, 4MU, 4-MU
For orientation: Quantitative high-throughput screening tests each substance at several concentrations.
Take `COc1ccc(-c2nc(SCC(=O)N3CCOCC3)n[nH]2)cc1`: the max dye-equivalent concentration entry was “inactive”. Turning to `Cc1ccccc1NC(=O)c1cc(S(=O)(=O)N2CCOCC2)cs1`, the max dye-equivalent concentration result was “inactive”. On the same count and under the same terms, for `CC(C)COC(=O)c1ccc(NC(=O)C2C3C=CC(C3)C2C(=O)O)cc1` (stereo not given) the value was “inactive”. Same read-out and setting: to `CC(C)NS(=O)(=O)c1ccc(CCC(=O)N2CCOCC2)cc1` belongs “inactive”; to `Cc1nnc2sc(-c3ccco3)nn12`, “inactive”; to `Cc1cc(C)nc(NC2=NCC(=O)N2c2ccc(Cl)cc2)n1`, “inactive”. Still for that read-out and setting: to `CCOc1ccc2nc(N3CCCN(C(=O)Nc4ccccc4C)CC3)c(C#N)cc2c1` belongs 16 nM (active).

On to `c1ccc(CNc2ncncc2-c2cccnc2)cc1`, for which the max dye-equivalent concentration entry was “inactive”. For the compound `COc1ccccc1-c1nc(N2CCN(C)CC2)c2ccccc2n1`, the max dye-equivalent concentration result is “inactive”. The same measure, in the same setting: for `CCC(Oc1ccccc1)C(=O)NCc1cccnc1` (stereo not given) the value was “inactive”; for `CCc1cc(=O)oc2cc(C)cc(OC(C)C(=O)O)c12` (stereo not given), 82 nM (active). As for `Cc1ccc(S(=O)(=O)N2CCC(C(=O)N[C@@H](C)C(=O)NCCc3ccccc3)CC2)cc1`, the max dye-equivalent concentration entry is “inactive”. For the compound `O=C(NCCN1CCOCC1)c1c(F)c(F)c(F)c(F)c1F`, the max dye-equivalent concentration entry was “inactive”. With `CC(=O)c1c(N2CCOCC2)nc(=S)n(Cc2ccccc2)c1C`, the max dye-equivalent concentration entry is “inactive”. `CCOC(=O)c1cc(C)sc1NC(=O)C1CCC1`: the max dye-equivalent concentration result was “inactive”. Same read-out and setting: for `O=C(c1csnn1)N1CCC[C@@]2(CCN(c3cccc(-c4ccccc4)c3)C2)C1` the value was “inactive”; for `CCOc1ccccc1-n1c(SCC(=O)N2CCCC2)nnc1-c1ccoc1C`, “inactive”; for `Cc1csc(NC(=O)NC2(C(F)(F)F)Oc3ccccc3O2)n1`, 110 nM (active). As to `O=C(Nc1cccc2cccnc12)c1cccc(N2C(=O)CCC2=O)c1`, the max dye-equivalent concentration result was “inactive”. Consider `CCOc1ccccc1N=C1NC(=O)CS1`, for which the max dye-equivalent concentration entry was “inactive”. On to `Cc1cccn2c(=O)c3cc(C(=O)NCc4ccccn4)n(C)c3nc12`, for which the max dye-equivalent concentration was 190 nM (active).

In the case of `O=C(NCc1ccco1)c1cc(-c2cccnc2)nc2ccc(Cl)cc12`, the max dye-equivalent concentration result was “inactive”. As to `COc1ccccc1-c1nc(NCCNC(C)=O)c2ccccc2n1`, the max dye-equivalent concentration entry was “inactive”. For the compound `CS(=O)(=O)N1CCC2(CC1)CN(Cc1ccccc1)C2`, the max dye-equivalent concentration entry was “inactive”. Consider `Cc1cc(C)n2nc(C(=O)Oc3ccc4c(c3)OCO4)nc2n1`, for which the max dye-equivalent concentration result is “inactive”. Take `Cc1nn(-c2ccccc2)c2c1C(=O)NC(=O)C(C)(C)C2`: the max dye-equivalent concentration result is “inactive”. For the compound `Cc1noc(C)c1S(=O)(=O)Nc1ccc(C(=O)O)cc1`, the max dye-equivalent concentration entry is “inactive”.

With `CCOC(=O)c1oc2ccccc2c1NC(=O)c1cccs1`, the max dye-equivalent concentration was 18 nM (active).

Regarding `CCOC(=O)c1sc(NC(=S)n2cc(C)cn2)c(C(=O)OCC)c1C`, the max dye-equivalent concentration entry is “inactive”.

As to `CCOC(=O)c1ccc(N2C(=O)CC(N3CC(C)OC(C)C3)C2=O)cc1` (stereo not given), the max dye-equivalent concentration result is “inactive”. The same measure, in the same setting: to `O=C(CNS(=O)(=O)c1ccc(Br)s1)NCc1ccc2c(c1)OCO2` belongs “inactive”. As for `CCCCC(=O)Nc1cc(C)c2c(=O)oc3ccccc3c2n1`, the max dye-equivalent concentration entry was “inactive”. Turning to `O=C(NCc1ccc(Cl)cc1)c1cc2c(nc3sccn32)s1`, the max dye-equivalent concentration entry was “inactive”. On to `CNCC[C@H](Oc1ccc(C(F)(F)F)cc1)c1ccccc1`, for which the max dye-equivalent concentration was 13 nM (active) and the outcome was inactive. For `CCN(Cc1ccncc1)C(=O)[C@@H](CO)c1ccccc1`, the max dye-equivalent concentration result is “inactive”.

Take `CCN(CC)S(=O)(=O)c1cccc(C(=O)Nc2cc(C)nn2-c2nc(C)cc(C)n2)c1`: the max dye-equivalent concentration entry was “inactive”.

Regarding `CCOc1ccc(NC(=O)N2CCN(CC)CC2)cc1`, the max dye-equivalent concentration result was “inactive”. In the case of `COc1cc(-c2nnc(Cn3cc(C(F)(F)F)ccc3=O)o2)cc(OC)c1OC`, the max dye-equivalent concentration result was “inactive”. For `CC(Sc1sc(=S)sc1SC(C)C(=O)O)C(=O)O` (stereo not given), the max dye-equivalent concentration result is “inactive”.

For `CCOc1ccc(NCCC(=O)c2ccc3c(c2)OCO3)cc1`, the max dye-equivalent concentration entry is “inactive”. In the case of `COc1cccc(NC(=O)C2CCCN2C(=O)OCc2ccccc2)c1` (stereo not given), the max dye-equivalent concentration entry is “inactive”. As to `CCOc1cc(C2C(C(=O)OC)=CN(C3CCCC3)C=C2C(=O)OC)cc(Br)c1O`, the max dye-equivalent concentration was 200 nM (active).

Consider `COC(=O)C1(S(=O)(=O)C2(C(=O)OC)CCCC2)CCCC1`, for which the max dye-equivalent concentration entry is “inactive”. The same measure, in the same setting: to `CCOc1ccc2[nH]c(=O)c(C(c3nnnn3CCOC)N3CCOCC3)cc2c1` (stereo not given) belongs 720 nM (active). The same measure, in the same setting: for `c1ccc2sc(SCCSc3nc4ccccc4s3)nc2c1` the value was “inactive”. The same measure, in the same setting: to `O=C(Nc1cccc(F)c1)N1CC2(CCN(C(=O)c3csnn3)CC2)C1` belongs “inactive”; to `CCn1c(SCC(=O)Nc2cc(C)c(Cl)cc2OC)nnc1-c1ccco1`, “inactive”. `CC(C)(C)n1nnnc1C(c1cccs1)N(Cc1cccnc1)CC1CCCO1` (stereo not given): the max dye-equivalent concentration entry is “inactive”. In the case of `CCCCNC(=O)c1c[nH]c2ccc(S(=O)(=O)Nc3ccc(OCC)cc3)cc2c1=O`, the max dye-equivalent concentration result is “inactive”.

As to `Cc1ccccc1NC(=O)c1ccccc1`, the max dye-equivalent concentration result was “inactive”. On the same count and under the same terms, for `CCCCc1cc(=O)oc2cc(C)cc(OCc3nn[nH]n3)c12` the value was 59 nM (active); for `CCCCCN(C(=O)NC(=O)Nc1ccccc1OC)S(C)(=O)=O`, “inactive”; for `CCOC(=O)c1cc(-c2nnc(-c3cc(OC)c(OC)c(OC)c3)o2)c(C)nc1C`, 24 nM (active). Turning to `COC(=O)c1ccc(Oc2nc(NC(C)C)nc(SC)n2)cc1`, the max dye-equivalent concentration result is “inactive”.

(Values after PubChem BioAssay AID589 (National Center for Advancing Translational Sciences (NCATS), 2007).)
